Results published in ChEMBL document CHEMBL4513216, “Probing the Open Global Health Chemical Diversity Library for Multistage-Active Starting Points for Next-Generation Antimalarials” (ACS Infect Dis, 2020).
Hit rate of the full screen: of about 69,000 compounds, about 8,600 (12%) showed an effect of 50% or more. The full list was thinned out, with strong results kept by preference.

system: Plasmodium berghei; assay: Screen against P. berghei liver stage (PbLuc), transformed with Luciferase, at 10uM; type: functional, HepG2; details: tested at 10 uM

Question: Which INHIBITION does the source give for `CC(C)Cc1nc(CCn2cncn2)n(-c2ccc3c(c2)OCCO3)n1` here?
Answer: 41.2%

Question: `O=C1CCN(C(=O)c2csc(-c3ccc(C(F)(F)F)cc3)n2)CCN1` was tested. Which INHIBITION did it give?
Answer: -1.26%

Question: With `CC(=O)Nc1nc(CN2CCCCC2Cn2cncn2)cs1` (stereo not given) as the molecule, how does the INHIBITION read?
Answer: 0.411%

Question: `O=C(Cc1ccccn1)N1CCC(O)(Cn2ccc3ccncc32)CC1` was tested. Which INHIBITION did it give?
Answer: -21.4%

Question: With `CC(=O)N1[C@H](CN(C)C)C[C@@H]2CN(c3ncc(F)cn3)CC[C@@H]21` as the molecule, how does the INHIBITION read?
Answer: -0.804%

Question: For `CCN1CCN(Cc2ccnc(-c3cccnc3)n2)CC1`, which INHIBITION is on record?
Answer: 46.1%

Question: `COc1cc(CNc2cc(-c3nncn3C)ccn2)cc(OC)c1OC` was tested. Which INHIBITION did it give?
Answer: 53.4%

Question: For `O=C(O)c1cc2c(nc1O)CC(c1cccs1)CC2=O` (stereo not given), which INHIBITION is on record?
Answer: -6.32%

Question: For `Cc1cc(C(=O)N2CCN(C)CC2)nn1CC(=O)NCc1ccccn1`, which INHIBITION is on record?
Answer: 1.95%

Question: `CCc1nc(C2CCCN2CC(=O)Nc2nnc(C)s2)no1` (stereo not given) was tested. Which INHIBITION did it give?
Answer: -11.9%

Question: For `Cc1cccc(CN2CCc3nnc(CN4CCCC4=O)n3CC2)n1`, which INHIBITION is on record?
Answer: 35.7%

Question: `Cc1noc(C)c1CN1CCO[C@H]2CN(C(=O)C3CCOCC3)C[C@H]21` was tested. Which INHIBITION did it give?
Answer: 29.4%

Question: Which INHIBITION does the source give for `COc1ccccc1C(C)N(C)Cc1nc2c(cnn2C)c(=O)[nH]1` (stereo not given) here?
Answer: -75.245%

Question: How did the INHIBITION turn out when `CC(C)CN1C[C@H]2N(c3ncccn3)CCC[C@@]2(C(=O)NCC2CC2)C1` was run?
Answer: 56.6%

Question: `O=C1N(Cc2cccnc2)CCC12CCCN(c1ncc(F)cn1)C2` (stereo not given) was tested. Which INHIBITION did it give?
Answer: -42%

Question: With `COc1ccc(CNCc2c(C)nc3sc(C)cn23)c(OC)c1OC` as the molecule, how does the INHIBITION read?
Answer: 64.6%

Question: For `CCN(CC)S(=O)(=O)N1CC[C@H](c2ccccc2)[C@H]2NCCCC[C@H]21`, which INHIBITION is on record?
Answer: 47.2%

Question: With `O=C(NC1CCCN(Cc2c(F)cccc2F)C1)c1cnccn1` (stereo not given) as the molecule, how does the INHIBITION read?
Answer: 23.7%

Question: For `O=c1[nH]c2csnc2c(=O)n1Cc1ccc(Br)cc1`, which INHIBITION is on record?
Answer: 29.1%

Question: For `Cc1cc(N(C)Cc2cc(C)on2)n2nc(C)c(C)c2n1`, which INHIBITION is on record?
Answer: -45.4%

Question: How did the INHIBITION turn out when `CN1CCN([C@H]2COC[C@@H]3CN(Cc4cccnc4)C[C@@H]32)CC1` was run?
Answer: 57.9%

Question: For `CN(C)c1ncc(-c2cc(C(=O)NC(C)(C)CO)n(CC3CC3)c2)cn1`, which INHIBITION is on record?
Answer: -21.1%

Question: How did the INHIBITION turn out when `CCS(=O)(=O)N1C[C@@H]2CN(Cc3ccco3)CCO[C@@H]2C1` was run?
Answer: -39.2%

Question: `Cn1cncc1C(=O)N1CCOC2(COCCN(CC3CC3)C2)C1` (stereo not given) was tested. Which INHIBITION did it give?
Answer: -8.23%

Question: How did the INHIBITION turn out when `CCN(CC)c1ncc(CNC2CCc3nc(C(C)C)nn3C2)s1` (stereo not given) was run?
Answer: -3.54%

Question: How did the INHIBITION turn out when `Cc1ccc(C(=O)NCCNc2ncccc2C#N)c(=O)[nH]1` was run?
Answer: -58.7%

Question: `CC(C)n1c(=O)[nH]c2cn(-c3ccccc3)c(=O)n21` was tested. Which INHIBITION did it give?
Answer: 6.32%

Question: For `CNC(=O)c1cn[nH]c1C1(C)CCCN(Cc2ccccc2OC)C1` (stereo not given), which INHIBITION is on record?
Answer: 72.5%

Question: With `Cc1cc(N(C)C)nc(C2(C)CCCN2CC(N)=O)n1` (stereo not given) as the molecule, how does the INHIBITION read?
Answer: 18.8%

Question: With `N#Cc1cccc(S(=O)(=O)N2CCCCC2CCN2CCCC2=O)c1` (stereo not given) as the molecule, how does the INHIBITION read?
Answer: 20.1%

Question: With `CC(=O)N1CCC2(C1)c1ccccc1S(=O)(=O)N2CCC(C)C` (stereo not given) as the molecule, how does the INHIBITION read?
Answer: -61.6%

Question: How did the INHIBITION turn out when `CC(=O)N1N=C(c2cccs2)OC1C(=O)Nc1ccc(C(C)C)cc1` (stereo not given) was run?
Answer: 6.55%

Question: `Cc1cnc(N2CCC3(CC2)CC3C(=O)NCC2CC2)nc1` (stereo not given) was tested. Which INHIBITION did it give?
Answer: 16.9%

Question: `CCCN1CCN(Cc2cccc(OC)c2)[C@H]2CS(=O)(=O)C[C@H]21` was tested. Which INHIBITION did it give?
Answer: 53.2%

Question: With `CC1CN(C)c2ccccc2N(C(=O)c2c[nH]c(C(C)C)n2)C1` (stereo not given) as the molecule, how does the INHIBITION read?
Answer: 29.6%

Question: For `COc1cc(CNC(=O)Nc2nnc(C(C)C)s2)ccn1`, which INHIBITION is on record?
Answer: -69.3%

Question: How did the INHIBITION turn out when `CCS(=O)(=O)N1CCC(OC)c2ccccc2N(CC(=O)NC)C(=O)C1` (stereo not given) was run?
Answer: 43.4%

Question: How did the INHIBITION turn out when `COc1cc(CN(Cc2ccccn2)CC(C)C)cc2c1OCO2` was run?
Answer: 36.2%

Question: How did the INHIBITION turn out when `Cc1ccc(CNCc2nnc3n2CCCC3C(F)(F)F)o1` (stereo not given) was run?
Answer: 4.92%

Question: For `Cc1nc(C#N)c(N2CCC(c3nc(-c4ccccc4)no3)CC2)o1`, which INHIBITION is on record?
Answer: 57.6%

Question: With `CC(C)OCc1cccc(NC(=O)N(C)Cc2ncnn2C)c1` as the molecule, how does the INHIBITION read?
Answer: 45.8%

Question: `Cc1oncc1C(=O)NCc1cc(=O)n2c(n1)CN(C)CCC2` was tested. Which INHIBITION did it give?
Answer: 16.5%

Question: With `Cn1cccc1C(=O)N1CCn2cc(CNC(=O)CC3CC3)nc2C1` as the molecule, how does the INHIBITION read?
Answer: 9.67%

Question: `Cc1cnc(C(=O)N2CC[C@@H]3CN(c4ncccn4)CCO[C@@H]3C2)cn1` was tested. Which INHIBITION did it give?
Answer: 56.7%

Question: How did the INHIBITION turn out when `Cc1ccc(CN2CCOC3(CCCN(C(=O)c4ccco4)C3)C2)s1` (stereo not given) was run?
Answer: 28.5%

Question: How did the INHIBITION turn out when `OCC1(O)CCN(c2ncccc2C(F)(F)F)CC1` was run?
Answer: 24.2%

Question: How did the INHIBITION turn out when `CNC(=O)CCc1cc(C2CCNCC2)nc(C)n1` was run?
Answer: 27.8%

Question: `COc1cccc(CNc2nc(C)cc(C)n2)c1OC` was tested. Which INHIBITION did it give?
Answer: -11.7%

Question: How did the INHIBITION turn out when `Cc1nc(O)cc(C2CCN(C(=O)c3[nH]nc4c3CC(C)CC4)CC2)n1` (stereo not given) was run?
Answer: 9.52%

Question: How did the INHIBITION turn out when `Cc1nc(-c2ccc(F)c(F)c2)cc(C2CCNCC2)n1` was run?
Answer: -2.09%

Question: Which INHIBITION does the source give for `Cc1ccc(C(=O)NCCCNS(C)(=O)=O)cc1C` here?
Answer: -43.2%

Question: `COc1ccc(-c2ccnc(N)c2)c(OC)c1` was tested. Which INHIBITION did it give?
Answer: -10.5%

Question: `CN(CC(O)C(F)(F)F)C(=O)Nc1cccc(Cn2cccn2)c1` (stereo not given) was tested. Which INHIBITION did it give?
Answer: 13.8%

Question: Which INHIBITION does the source give for `Cn1ncc2c1C(COCC1CC1)CN(Cc1ccco1)C2` (stereo not given) here?
Answer: 20.6%

Question: How did the INHIBITION turn out when `CCCOc1ccc(CNc2cncc(-n3cccn3)n2)cc1` was run?
Answer: 82.6%

Question: With `O=C(O)c1ccc(S(=O)(=O)Nc2ccccc2CC(F)(F)F)c(F)c1` as the molecule, how does the INHIBITION read?
Answer: 53.3%

Question: Which INHIBITION does the source give for `N#Cc1ccnc(N2CCC(NCCN3CCOCC3)CC2)c1` here?
Answer: 66.5%

Question: For `Nc1c(N2CCOCC2)ncnc1N1CCOCC1`, which INHIBITION is on record?
Answer: 50%

Question: `CC(C)[C@@H]1CN(C(=O)CCn2ccccc2=O)C[C@H]1NS(C)(=O)=O` was tested. Which INHIBITION did it give?
Answer: 8.53%

Question: How did the INHIBITION turn out when `COCc1nn(C(C)C)c2c1CCN(Cc1ccoc1)C2` was run?
Answer: -76.7%

Question: `CCS(=O)(=O)c1ccc(CNc2c(Cl)cccc2C#N)cc1` was tested. Which INHIBITION did it give?
Answer: 74.9%

Question: How did the INHIBITION turn out when `CCN(CC)c1nc2ccsc2c(=O)n1CCC(=O)NCc1ccco1` was run?
Answer: 55.7%

Question: `Cc1ccc(CN2CCO[C@@H]3[C@@H](OCc4cccnc4)CC[C@@H]32)o1` was tested. Which INHIBITION did it give?
Answer: 26.5%

Question: Which INHIBITION does the source give for `Cn1ccnc1CN1CCCC(CCCc2ccccn2)(C(N)=O)C1` (stereo not given) here?
Answer: 10.9%

Question: Which INHIBITION does the source give for `CN(Cc1nnc2n1CCC2)C(=O)c1ccc2c(c1)CCO2` here?
Answer: 26.4%
